Measured values: PubChem BioAssay (EPA / NIEHS)
Values joined by “and” are separate entries in the source; they are usually repeats but may differ in a detail not shown here. Equal values may be shown once. Records with an inconclusive call do not appear. The source holds several records for some structures; these can differ, active in one and inactive in another. Active and inactive are the calls of the source. Rule for the calls, unless noted: active = hit-call score of the fitted dose curve at least 0.9, where 1 is the maximum; inactive = score below 0.9.

Tests used:
[1] = ATG_GAL4_TRANS: Attagene TRANS-FACTORIAL HepG2 Assay for GAL4 (Internal Marker) (AID 2282976; active = hit-call score of the fitted dose curve at least 0.9, where 1 is the maximum); settings: HepG2 Attagene TRANS GAL4 internal marker reporter
Procedure, shortened: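 Fluorescence from capillary electrophoresis of labelled RT-PCR products quantifies reporter mRNA induction after 24 h dosing of HepG2 cells carrying transfected GAL4-UAS reporter transcription units. Vehicle DMSO serves as baseline.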

[2] = target: Oxysterols receptor LXR-alpha (Homo sapiens) (UniProt Q13133); test: ATG_LXRa_TRANS: Attagene TRANS-FACTORIAL HepG2 Assay for human Liver X Receptor alpha (LXRa) (AID 2282980; active = hit-call score of the fitted dose curve at least 0.9, where 1 is the maximum); settings: HepG2 Attagene TRANS reporter, LXRa transactivation
Procedure, shortened: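 Transient HepG2 transfectants, 24 h dosing, RT-PCR/CE mRNA reporter quantitation; gain-of-signal vs DMSO.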

[3] = target: Oxysterols receptor LXR-beta (Homo sapiens) (UniProt P55055); test: ATG_LXRb_TRANS: Attagene TRANS-FACTORIAL HepG2 Assay for human Liver X Receptor beta (LXRb) (AID 2282981; active = hit-call score of the fitted dose curve at least 0.9, where 1 is the maximum); settings: HepG2 Attagene TRANS GAL4-LXRb reporter, mRNA
Procedure, shortened: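 After 24 h of chemical treatment, transfected HepG2 cells yield total RNA; reporter cDNA is PCR-amplified, FAM-labelled, HpaI-cut and run on capillary electrophoresis. Signal reflects chimeric LXRb-Gal4 activity on GAL4-UAS reporters.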

[4] = target: Hepatocyte nuclear factor 4-alpha (Homo sapiens) (UniProt P41235); test: ATG_HNF4a_TRANS: Attagene TRANS-FACTORIAL HepG2 Assay for human Hepatocyte Nuclear Factor 4 alpha (HNF4a) (AID 2282982; active = hit-call score of the fitted dose curve at least 0.9, where 1 is the maximum); settings: HepG2 HNF4a transactivation reporter, mRNA readout
Procedure, shortened: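 Multiplexed reporter assay: transfected HepG2, 24 h exposure, total RNA → oligo(dT) RT → PCR → 6-FAM extension → HpaI digest → CE fluorescence. DMSO = negative control.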

[5] = ATG_M_06_TRANS: Attagene TRANS-FACTORIAL HepG2 Assay for M06 Transcription Factor (Internal Marker) (AID 2282983; active = hit-call score of the fitted dose curve at least 0.9, where 1 is the maximum); settings: HepG2 Attagene TRANS M06 internal marker reporter
Procedure, shortened: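 Human liver HepG2 cells bearing transiently transfected chimeric NR-GAL4 reporter units were treated with chemicals for 24 h. Total RNA was reverse-transcribed, reporter sequences amplified and labelled, then quantified by capillary electrophoresis. Activity was fitted upward relative to DMSO.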

[6] = ATG_M_32_TRANS: Attagene TRANS-FACTORIAL HepG2 Assay for M32 Transcription Factor (Internal Marker) (AID 2282984; active = hit-call score of the fitted dose curve at least 0.9, where 1 is the maximum;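 note: transcript level of a background control reporter unit measured by RT-PCR and capillary electrophoresis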); settings: HepG2 Attagene TRANS M32 internal marker reporter
Procedure, shortened: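 Cell-based TRANS-format assay in HepG2: exogenous chimeric GAL4 reporter units transiently expressed, compounds applied 24 h. Reporter mRNA detected by RT-PCR plus capillary electrophoresis; this readout is an internal background marker.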

[7] = target: Nuclear receptor subfamily 4 group A member 2 (Homo sapiens) (UniProt P43354); test: ATG_NURR1_TRANS: Attagene TRANS-FACTORIAL HepG2 Assay for human Nuclear Receptor Related Protein 1 (NURR1) (AID 2282985; active = hit-call score of the fitted dose curve at least 0.9, where 1 is the maximum); settings: HepG2 Attagene TRANS reporter, mRNA readout
Procedure, shortened: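 Measures transcriptional activation by an exogenous NR-Gal4 chimera in transfected HepG2 liver cells. After 24 h, reporter RNA is reverse-transcribed, amplified and resolved by capillary electrophoresis; DMSO defines baseline.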

[8] = target: Transcriptional activator Myb (Homo sapiens) (UniProt P10242); test: ATG_Myb_CIS: Attagene CIS-FACTORIAL HepG2 Assay for human Myeloblastosis (Myb) Proto-Oncogene Transcription Factor (AID 2282986); settings: HepG2 Attagene CIS-FACTORIAL Myb reporter transcription; actives raise or lower the signal
Procedure, shortened: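 Endogenous transcription factor activity at a Myb-responsive cis element is reported in human liver HepG2 cells after 24 h chemical treatment. Reporter mRNA is detected by RT-PCR and capillary electrophoresis fluorescence, with DMSO as baseline.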

[9] = target: Nuclear respiratory factor 1 (Homo sapiens) (UniProt Q16656); test: ATG_NRF1_CIS: Attagene CIS-FACTORIAL HepG2 Assay for human Nuclear Respiratory Factor 1 (NRF1) Orphan Gene (AID 2282987); settings: HepG2 NRF1 cis-element reporter, Attagene multiplex; actives raise or lower the signal
Procedure, shortened: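 Human hepatoma HepG2 cells carrying transfected promoter-regulated reporter units were incubated with test chemicals for 24 h. Reporter transcripts were measured by RT-PCR plus capillary electrophoresis, and endpoints derived by bidirectional fitting with DMSO as baseline.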

[10] = ATG_NFI_CIS: Attagene CIS-FACTORIAL HepG2 Assay for human Nuclear Factor I (NFI) (AID 2282989); settings: HepG2 cis-regulatory reporter, NFI response element transcription; actives raise or lower the signal
Procedure, shortened: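 Reporter transcripts were measured by RT-PCR with fluorescent primer extension and capillary electrophoresis 24 h post-treatment. HepG2 cells carried transiently transfected cis-regulated reporter constructs reporting endogenous factor activity; gain or loss fitted against DMSO baseline.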

[11] = target: Myc proto-oncogene protein (Homo sapiens) (UniProt P01106); test: ATG_Myc_CIS: Attagene CIS-FACTORIAL HepG2 Assay for human Myelocytomatosis (Myc) Proto-Oncogene Transcription Factor (AID 2282990); settings: HepG2, Attagene cis-reporter transcription factor activity; actives raise or lower the signal
Procedure, shortened: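 Cells of the HepG2 human liver line bear multiple cis-driven reporter transcription units. Reporter mRNA after 24 h exposure is reverse-transcribed, amplified, labelled and resolved by capillary electrophoresis, with gain- or loss-of-signal fitting relative to DMSO.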

[12] = ATG_NRF2_ARE_CIS: Attagene CIS-FACTORIAL HepG2 Assay for human Nuclear Factor Erythroid 2 Related Factor 2 (NFR2) response to Antioxidant Response Elements (ARE) (AID 2282992); settings: HepG2 Attagene ARE/NRF2 reporter, transcription factor activity; actives raise or lower the signal;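 for AC50: reporter mRNA level measured by RT-PCR and capillary electrophoresis fluorescence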
Procedure, shortened: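 Endogenous transcription factor activity in human liver HepG2 cells is tracked via a cis-element-driven reporter within a multiplexed set. mRNA induction is read by RT-PCR and capillary electrophoresis after 24 h, with DMSO as baseline.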

[13] = target: Cellular tumor antigen p53 (Homo sapiens) (UniProt P04637); test: ATG_p53_CIS: Attagene CIS-FACTORIAL HepG2 Assay for human p53 Transcription Factor (AID 2282994); settings: HepG2 p53 cis-element reporter, Attagene mRNA; actives raise or lower the signal
Procedure, shortened: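 Steps: transfect HepG2 with multiplexed cis reporter constructs; dose chemicals 24 h; extract RNA, reverse-transcribe, PCR-amplify reporter sequences; FAM-label, HpaI-digest, resolve fragments by CE. Activity fitted both directions relative to DMSO.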

[14] = BSK_3C_TissueFactor: BioMAP Diversity Plus: 3C Assay for Tissue Factor Biomarker Activity (AID 2282997); settings: BioMAP 3C HUVEC, tissue factor biomarker readout; actives raise or lower the signal
Procedure, shortened: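 Cells used were primary human umbilical vein endothelial cells. They were dosed with chemical, and after 24 h Tissue Factor was quantified by ELISA. Curves were fitted bidirectionally with DMSO as baseline.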

[15] = target: Estrogen-related receptor gamma (Homo sapiens) (UniProt P62508); test: ATG_ERRg_TRANS: Attagene TRANS-FACTORIAL HepG2 Assay for human Estrogen-Related Receptor gamma (ERRg) (AID 2282977; active = hit-call score of the fitted dose curve at least 0.9, where 1 is the maximum;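 note: hits increase reporter signal over DMSO so potencies reflect activators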); settings: HepG2 Attagene TRANS reporter, ERRg transactivation
Procedure, shortened: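 Readout: fluorescent reporter-mRNA fragments resolved by capillary electrophoresis after RT-PCR and HpaI cut. Cells: transiently transfected HepG2 carrying GAL4-UAS reporters driven by exogenous NR-Gal4 chimeras, dosed 24 h. Activity fitted upward relative to DMSO baseline.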

[16] = ATG_NF_kB_CIS: Attagene CIS-FACTORIAL HepG2 Assay for human Nuclear Factor Kappa B (NF-kB) (AID 2282991); settings: HepG2 Attagene cis-factorial NF-kB reporter mRNA; actives raise or lower the signal
Procedure, shortened: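 Multiplexed cis-reporter assay in transiently transfected HepG2. 24 h treatment; RNA isolated, RT-PCR, labelled fragments resolved by CE. DMSO baseline.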

[17] = target: Glucocorticoid receptor (Homo sapiens) (UniProt P04150); test: ATG_GR_TRANS: Attagene TRANS-FACTORIAL HepG2 Assay for human Glucocorticoid Receptor (GR) (AID 2282978; active = hit-call score of the fitted dose curve at least 0.9, where 1 is the maximum;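 note: activators score as hits since higher reporter transcript over DMSO is fitted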); settings: HepG2 Attagene TRANS GR reporter, mRNA transcription
Procedure, shortened: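 Multiplexed TRANS reporter system, HepG2; 24 h exposure; RNA → oligo(dT) RT → reporter-specific PCR → 6-FAM primer extension → HpaI cut → CE fluorescence. Gain-of-signal vs DMSO.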

[18] = ATG_Oct_MLP_CIS: Attagene CIS-FACTORIAL HepG2 Assay for human Octamer-Binding Transcription Factor (Oct) (AID 2282993); settings: HepG2 Attagene cis-factorial Oct reporter, mRNA; actives raise or lower the signal
Procedure, shortened: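 Readout is reporter transcript level from RT-PCR with fluorescent primer extension and capillary electrophoresis, fitted in both directions against DMSO. Transfected HepG2 reporter units report endogenous factor activity after 24 h dosing.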

[19] = target: Bile acid receptor (Homo sapiens) (UniProt Q96RI1); test: ATG_FXR_TRANS: Attagene TRANS-FACTORIAL HepG2 Assay for Farnesoid X Receptor (FXR) (AID 2282979; active = hit-call score of the fitted dose curve at least 0.9, where 1 is the maximum;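 note: hits raise reporter mRNA above DMSO so AC50 marks FXR activation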); settings: HepG2 Attagene TRANS FXR-GAL4 reporter transcription
Procedure, shortened: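 Chimeric FXR-GAL4 activity in transiently transfected human HepG2 liver cells is scored as induction of reporter mRNA after 24 h of dosing. Detection uses RT-PCR with fluorescent labelling and capillary electrophoresis, with DMSO serving as baseline.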

Measured: AC50

Nuclear receptor subfamily 4 group A member 2 (Homo sapiens), sequence (P43354 whole entry, looked up, the tested form may be a part): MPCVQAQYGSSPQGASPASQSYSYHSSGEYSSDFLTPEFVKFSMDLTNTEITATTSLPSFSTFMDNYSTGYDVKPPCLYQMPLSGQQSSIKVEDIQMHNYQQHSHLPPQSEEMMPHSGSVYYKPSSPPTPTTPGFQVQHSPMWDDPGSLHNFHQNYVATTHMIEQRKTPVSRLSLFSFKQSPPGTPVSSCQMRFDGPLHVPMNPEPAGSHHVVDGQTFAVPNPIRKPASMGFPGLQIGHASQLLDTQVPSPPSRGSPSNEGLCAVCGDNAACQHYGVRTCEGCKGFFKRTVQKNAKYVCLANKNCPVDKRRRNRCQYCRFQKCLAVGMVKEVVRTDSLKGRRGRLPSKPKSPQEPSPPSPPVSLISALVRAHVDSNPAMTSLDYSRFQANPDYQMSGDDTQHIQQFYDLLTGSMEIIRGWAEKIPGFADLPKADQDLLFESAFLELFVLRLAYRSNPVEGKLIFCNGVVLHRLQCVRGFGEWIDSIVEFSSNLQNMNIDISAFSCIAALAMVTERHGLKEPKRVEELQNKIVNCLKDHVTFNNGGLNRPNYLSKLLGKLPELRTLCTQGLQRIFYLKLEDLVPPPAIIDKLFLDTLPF
Hepatocyte nuclear factor 4-alpha (Homo sapiens), sequence (P41235 whole entry, looked up): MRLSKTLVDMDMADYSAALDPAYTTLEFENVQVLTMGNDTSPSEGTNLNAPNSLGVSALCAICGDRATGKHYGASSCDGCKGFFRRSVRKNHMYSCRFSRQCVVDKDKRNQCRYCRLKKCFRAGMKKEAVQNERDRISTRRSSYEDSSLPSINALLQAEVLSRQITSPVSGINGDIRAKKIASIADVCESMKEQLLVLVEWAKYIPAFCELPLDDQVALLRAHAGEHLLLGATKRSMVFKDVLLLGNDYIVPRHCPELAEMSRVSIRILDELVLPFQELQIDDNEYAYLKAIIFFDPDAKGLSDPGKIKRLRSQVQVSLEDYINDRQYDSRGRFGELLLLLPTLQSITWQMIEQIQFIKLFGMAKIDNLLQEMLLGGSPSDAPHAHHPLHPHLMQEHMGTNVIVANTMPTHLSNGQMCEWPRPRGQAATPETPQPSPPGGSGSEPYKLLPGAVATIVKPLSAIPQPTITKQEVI
Nuclear respiratory factor 1 (Homo sapiens), sequence (Q16656 whole entry, looked up): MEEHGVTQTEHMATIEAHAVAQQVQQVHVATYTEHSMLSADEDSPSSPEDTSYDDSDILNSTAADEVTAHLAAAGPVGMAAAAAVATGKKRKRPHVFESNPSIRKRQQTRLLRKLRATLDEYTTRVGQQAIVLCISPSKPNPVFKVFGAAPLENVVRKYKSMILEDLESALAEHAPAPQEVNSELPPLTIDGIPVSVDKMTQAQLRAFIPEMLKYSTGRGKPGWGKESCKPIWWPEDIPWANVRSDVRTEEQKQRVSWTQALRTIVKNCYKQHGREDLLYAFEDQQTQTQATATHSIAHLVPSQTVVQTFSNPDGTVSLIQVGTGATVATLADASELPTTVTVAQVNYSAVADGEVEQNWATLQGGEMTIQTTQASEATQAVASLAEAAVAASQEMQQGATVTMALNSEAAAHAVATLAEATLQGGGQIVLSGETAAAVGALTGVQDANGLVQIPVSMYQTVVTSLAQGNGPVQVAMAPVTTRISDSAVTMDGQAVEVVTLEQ
Oxysterols receptor LXR-beta (Homo sapiens), sequence (P55055 whole entry, looked up, the tested form may be a part): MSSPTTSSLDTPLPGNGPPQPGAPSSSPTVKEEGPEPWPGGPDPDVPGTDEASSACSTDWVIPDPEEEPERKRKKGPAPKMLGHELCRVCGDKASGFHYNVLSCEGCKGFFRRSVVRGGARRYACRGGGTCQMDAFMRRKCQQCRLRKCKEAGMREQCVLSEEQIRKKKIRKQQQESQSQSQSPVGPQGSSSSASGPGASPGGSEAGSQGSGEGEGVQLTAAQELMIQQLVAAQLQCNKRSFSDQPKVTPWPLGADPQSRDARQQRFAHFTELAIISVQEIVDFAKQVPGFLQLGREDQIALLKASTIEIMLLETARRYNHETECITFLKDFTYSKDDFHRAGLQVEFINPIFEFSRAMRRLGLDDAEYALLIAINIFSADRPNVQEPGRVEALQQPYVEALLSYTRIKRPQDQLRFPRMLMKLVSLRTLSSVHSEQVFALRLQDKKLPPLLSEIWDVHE
Cellular tumor antigen p53 (Homo sapiens), sequence (P04637 whole entry, looked up, the tested form may be a part): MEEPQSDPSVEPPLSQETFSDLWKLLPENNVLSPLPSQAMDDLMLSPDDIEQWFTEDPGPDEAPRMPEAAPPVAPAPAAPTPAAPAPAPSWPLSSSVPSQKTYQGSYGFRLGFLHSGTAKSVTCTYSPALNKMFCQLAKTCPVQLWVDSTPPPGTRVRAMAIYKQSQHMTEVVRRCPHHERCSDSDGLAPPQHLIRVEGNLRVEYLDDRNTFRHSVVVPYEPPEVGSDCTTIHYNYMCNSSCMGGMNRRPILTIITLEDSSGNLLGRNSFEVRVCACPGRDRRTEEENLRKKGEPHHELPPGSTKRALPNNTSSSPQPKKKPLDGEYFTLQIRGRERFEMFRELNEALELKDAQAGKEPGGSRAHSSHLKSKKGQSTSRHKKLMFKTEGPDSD
Estrogen-related receptor gamma (Homo sapiens), sequence (P62508 whole entry, looked up, the tested form may be a part): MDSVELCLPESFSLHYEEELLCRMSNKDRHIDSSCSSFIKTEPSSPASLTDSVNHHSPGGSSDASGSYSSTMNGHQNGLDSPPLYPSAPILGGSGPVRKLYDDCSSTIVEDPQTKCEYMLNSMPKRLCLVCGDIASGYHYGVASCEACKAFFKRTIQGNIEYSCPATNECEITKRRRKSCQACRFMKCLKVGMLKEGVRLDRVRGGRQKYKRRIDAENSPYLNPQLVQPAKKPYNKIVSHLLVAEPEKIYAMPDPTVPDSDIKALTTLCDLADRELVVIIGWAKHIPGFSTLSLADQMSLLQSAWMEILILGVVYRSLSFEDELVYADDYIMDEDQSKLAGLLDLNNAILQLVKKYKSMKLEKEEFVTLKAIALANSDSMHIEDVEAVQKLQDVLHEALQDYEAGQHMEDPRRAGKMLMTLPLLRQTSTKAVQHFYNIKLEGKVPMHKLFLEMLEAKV
Transcriptional activator Myb (Homo sapiens), sequence (P10242 whole entry, looked up): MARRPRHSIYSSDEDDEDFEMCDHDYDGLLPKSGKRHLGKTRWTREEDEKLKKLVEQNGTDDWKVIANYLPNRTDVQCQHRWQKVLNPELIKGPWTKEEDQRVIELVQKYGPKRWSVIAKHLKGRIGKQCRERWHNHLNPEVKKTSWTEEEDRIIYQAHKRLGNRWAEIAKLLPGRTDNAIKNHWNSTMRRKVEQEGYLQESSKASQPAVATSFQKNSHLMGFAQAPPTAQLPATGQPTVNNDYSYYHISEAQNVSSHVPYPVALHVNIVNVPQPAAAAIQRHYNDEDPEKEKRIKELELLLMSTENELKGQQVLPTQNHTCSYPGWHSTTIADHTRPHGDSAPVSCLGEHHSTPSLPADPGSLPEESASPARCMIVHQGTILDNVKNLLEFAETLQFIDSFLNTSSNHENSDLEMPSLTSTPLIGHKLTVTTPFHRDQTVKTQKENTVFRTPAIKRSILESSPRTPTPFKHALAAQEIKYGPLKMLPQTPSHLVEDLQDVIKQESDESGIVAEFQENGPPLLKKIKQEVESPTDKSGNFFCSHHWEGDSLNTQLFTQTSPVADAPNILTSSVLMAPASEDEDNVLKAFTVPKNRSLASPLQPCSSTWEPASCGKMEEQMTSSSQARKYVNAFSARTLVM
Glucocorticoid receptor (Homo sapiens), sequence (P04150 whole entry, looked up): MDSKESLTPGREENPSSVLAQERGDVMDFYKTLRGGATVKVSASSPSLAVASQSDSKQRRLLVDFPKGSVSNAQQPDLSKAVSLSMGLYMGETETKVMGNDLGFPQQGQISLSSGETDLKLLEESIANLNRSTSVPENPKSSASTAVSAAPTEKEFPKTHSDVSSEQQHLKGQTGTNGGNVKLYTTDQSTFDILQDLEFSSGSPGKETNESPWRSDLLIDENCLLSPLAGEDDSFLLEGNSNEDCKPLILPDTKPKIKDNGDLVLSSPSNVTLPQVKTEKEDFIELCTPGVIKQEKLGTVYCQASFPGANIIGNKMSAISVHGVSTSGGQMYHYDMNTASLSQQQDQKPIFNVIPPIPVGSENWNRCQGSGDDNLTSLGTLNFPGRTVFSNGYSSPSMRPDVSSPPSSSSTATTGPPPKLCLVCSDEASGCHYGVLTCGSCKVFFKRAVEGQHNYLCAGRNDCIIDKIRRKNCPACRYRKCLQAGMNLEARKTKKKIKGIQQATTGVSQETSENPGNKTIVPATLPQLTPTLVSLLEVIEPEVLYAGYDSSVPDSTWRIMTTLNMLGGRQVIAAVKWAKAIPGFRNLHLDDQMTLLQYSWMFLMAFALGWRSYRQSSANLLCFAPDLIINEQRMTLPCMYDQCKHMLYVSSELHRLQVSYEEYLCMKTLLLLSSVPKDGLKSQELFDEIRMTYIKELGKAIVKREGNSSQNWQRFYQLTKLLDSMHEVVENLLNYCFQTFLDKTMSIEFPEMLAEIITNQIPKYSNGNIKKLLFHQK
Oxysterols receptor LXR-alpha (Homo sapiens), sequence (Q13133 whole entry, looked up): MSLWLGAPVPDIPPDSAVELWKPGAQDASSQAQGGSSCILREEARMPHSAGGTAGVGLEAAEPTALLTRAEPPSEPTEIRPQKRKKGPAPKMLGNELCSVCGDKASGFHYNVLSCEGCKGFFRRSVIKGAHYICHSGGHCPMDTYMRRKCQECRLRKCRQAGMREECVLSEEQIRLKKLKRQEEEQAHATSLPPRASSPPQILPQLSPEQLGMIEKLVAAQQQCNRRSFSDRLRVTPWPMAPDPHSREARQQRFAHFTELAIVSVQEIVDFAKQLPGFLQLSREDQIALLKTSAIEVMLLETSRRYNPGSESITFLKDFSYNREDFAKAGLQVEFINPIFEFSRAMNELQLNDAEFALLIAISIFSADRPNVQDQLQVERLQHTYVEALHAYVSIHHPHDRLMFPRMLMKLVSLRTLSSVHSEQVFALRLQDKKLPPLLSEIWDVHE

COC(=O)c1ccccc1S(=O)(=O)NC(=O)Nc1nc(C)nc(OC)n1
active: [12] 31.3 µM
inactive: [1] | [2] | [3] | [4] | [5] | [6] | [7] | [8] | [9] | [10] | [11] | [12] | [13] | [14]

CC(C)N(C(=O)COc1nnc(C(F)(F)F)s1)c1ccc(F)cc1
active: [16] 12.6 µM | [12] 20.7 µM
inactive: [15] | [2] | [3] | [7] | [8] | [9] | [10] | [11] | [13] | [14]

Cc1cc(C)nc(NC(=O)NS(=O)(=O)c2ccccc2C(=O)OC2COC2)n1
inactive: [15] | [17] | [3] | [4] | [5] | [8] | [9] | [10] | [11] | [16] | [12] | [13] | [14]
active: [18] 50 µM

CC1(c2ccc(Oc3ccccc3)cc2)OC(=O)N(Nc2ccccc2)C1=O (centres undefined)
inactive: [17] | [2] | [3] | [4] | [6] | [7] | [8] | [9] | [10] | [11] | [13]
active: [12] 1.61 µM | [14] 29.5 µM

O=C(O)C(F)(F)C(F)(F)C(F)(F)C(F)(F)C(F)(F)C(F)(F)C(F)(F)F
active: [12] 84.7 µM [middle of 4 runs]
inactive: [1] | [5] | [6] | [7] | [8] | [9] | [10] | [11] | [16] | [13] | [14]

COc1cc(OC)nc(NC(=O)NS(=O)(=O)c2cc(NC=O)ccc2C(=O)N(C)C)n1
inactive: [19] | [3] | [4] | [7] | [8] | [9] | [10] | [11] | [16] | [12] | [13] | [14]

COP(=S)(OC)Oc1ccc([N+](=O)[O-])cc1
inactive: [1] | [2] | [3] | [4] | [5] | [6] | [7] | [8] | [9] | [10] | [11] | [16] | [12] | [13] | [14]

Clc1ccccc1-c1nnc(-c2ccccc2Cl)nn1
inactive: [3] | [4] | [6] | [7] | [8] | [9] | [10] | [11] | [14]
active: [12] 13.6 µM

COC(=O)c1ccccc1S(=O)(=O)NC(=O)N(C)c1nc(C)nc(OC)n1
inactive: [3] | [4] | [5] | [7] | [8] | [9] | [10] | [11] | [16] | [12] | [13] | [14]

CCS(=O)(=O)c1cccnc1S(=O)(=O)NC(=O)Nc1nc(OC)cc(OC)n1
active: [12] 17.6 µM and 19.1 µM
inactive: [15] | [17] | [19] | [3] | [4] | [5] | [6] | [7] | [8] | [9] | [10] | [11] | [16] | [13] | [14]

[2H]C1([2H])[n+]2ccccc2-c2cccc[n+]2C1([2H])[2H]
active: [10] 50 µM | [11] 13.3 µM | [16] 13.2 µM | [12] 14.8 µM
inactive: [17] | [3] | [4] | [5] | [6] | [8] | [9] | [13] | [14]

O=S1OCC2C(CO1)C1(Cl)C(Cl)=C(Cl)C2(Cl)C1(Cl)Cl (centres undefined)
active: [14] 29 µM
inactive: [3] | [4] | [5] | [6] | [7] | [8] | [9] | [10] | [11] | [16] | [12] | [13]

CC(C)(C)C(O)/C(=C\c1ccc(Cl)cc1Cl)n1cncn1 (centres undefined)
active: [14] 36.7 µM
inactive: [15] | [3] | [5] | [6] | [8] | [9] | [10] | [11] | [12] | [18] | [13]
